# Laboratory results published in PubChem BioAssay AID686979 (National Center for Advancing Translational Sciences (NCATS), 2013).
# About 50,000 (12%) of roughly 420,000 compounds were called active. About 26% were inconclusive and are not listed. Many of the other results were omitted from the sample, so actives are more common in it than they were. Unmarked numbers belong to inactive results. Calls come from the whole dose curve; as a rule, active = well fitted inhibition curve with a large enough effect; inconclusive = small, poorly fitted or top-dose-only effect; inactive = flat fitted curve, though single readings scatter.
# Assay: qHTS for Inhibitors of human tyrosyl-DNA phosphodiesterase 1 (TDP1): qHTS in cells in presence of CPT; note: nearly all actives have a fitted effect of over 55% in size
# Conditions: chicken DT40 Tdp1-/-;hTDP1 cells + 20 nM CPT, ATP luminescence, 48 h; series mostly up to 46.2 µM; activity change, negative = growth inhibition: at the top concentration
# In short: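 Cell growth measured by CellTiter-Glo luminescence after a minimum 48 h, 37 C compound exposure with 20 nM CPT in Tdp1-knockout DT40 cells stably expressing hTDP1, seeded 400/well; qHTS titration format.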
# % is set by controls: 0 for no effect and ±100 for the full control effect; potency is the fitted concentration of half-maximal effect.
Compound,"activity change, negative = growth inhibition [%]",Potency
CCOC(=O)C(C)Sc1nnc(CSc2nc3nc(C)cc(C)n3n2)o1 (configuration not stated),-6.12,
COc1cc([N+](=O)[O-])ccc1NC(=S)N1CCN(c2ccccn2)CC1,-24.2,
O=S(=O)(NCC(c1ccco1)N1CCOCC1)c1cc(F)ccc1F (configuration not stated),-29,
NN=C(NN=Cc1ccccc1)c1ccccc1,,8.2 µM (active)
CCc1cccc(CC)c1NC(=O)COc1ccccc1C(=O)c1cc(C#N)c(=O)n(C2CCCCC2)c1,,18.4 µM (active)
O=C(Cc1ccccc1)N/N=C/c1ccc(Cl)cc1Cl,-18.1,
O=C(Nc1c2c(nn1-c1ccccc1)CS(=O)(=O)C2)C1CCCC1,-6.01,
CC(=O)Nc1cccc(NC(=O)CSc2cn(CC(=O)N3CCCC3)c3ccccc23)c1,-26.7,
COC(=O)[C@@H]1C[C@H]2CC[C@H](O)C[C@H]2N1Cc1ccc(N2CCN(C)CC2)cc1,2.1,
Cc1ccc(C(=O)OCC(=O)Nc2ccc(Cl)cn2)cc1S(=O)(=O)N1CCOCC1,-6.23,
Cc1[nH]c2ccccc2c1C(=O)C(=O)N(C)c1ccccc1,6.6,
CN(CC(=O)Nc1cccc(F)c1)CC(=O)Nc1cccc([N+](=O)[O-])c1,-27.1,
CCCCN1C(N)=NC[C@@H]1Cc1ccccc1,,7.31 µM (active)
COc1cc(=O)n2c(c1C(=O)NC(C)c1ccco1)CCN(C(=O)c1cn3ccc(C)cc3n1)CC2 (configuration not stated),3.27,
O=c1c(NCc2cccs2)nccn1-c1ccccc1,-5.85,
CCOc1ccc(NC(=O)c2cccc3c2C(=O)N(CC2CCCO2)C3)cc1 (configuration not stated),-6.22,
CCOC(=O)C1=C(c2ccc(OC)cc2)C(=O)c2ccccc2C1=O,,1.16 µM (active)
Cc1ccnc(NC(=O)CCC(=O)N(CC(=O)NCc2ccccc2)Cc2ccco2)c1,37.5,
Cc1cc(C)cc(C(=O)NC2C(=O)N3C(C(=O)O)=C(CSc4nnc(C)s4)CSC23)c1 (configuration not stated),-7.95,
O=C(O)c1ccc2c(c1)C(=O)N(c1ccc(/C=C/C(=O)c3ccccc3)cc1)C2=O,11.4,
O=C(Nc1ccc(S(=O)(=O)Nc2nccs2)cc1)c1cc(-c2ccncc2)nc2ccccc12,-3.11,
COc1ccc2c(c1)OC(O)(C(F)(F)C(F)F)CC2=O (configuration not stated),,11.6 µM (active)
CC(C)(C)N1CC(c2nc3ccccc3n2Cc2ccc(F)cc2)CC1=O (configuration not stated),-19.6,
O=C(CNC(=O)c1cccnc1)N/N=C/c1cc(Br)c(O)c(Br)c1,-5.42,
O=C1OCCOC2CCCc3oc(-c4ccccc4)c1c32 (configuration not stated),,inactive
CCOC(=O)c1cc2c(=O)n3ccccc3nc2n(CC2CCCO2)c1=NC(=O)c1ccccc1Br (configuration not stated),4.33,

Compound,"activity change, negative = growth inhibition [%]",Potency
CCOc1ccc(C(CC(=O)O)NC(=O)COc2ccccc2)cc1 (configuration not stated),-2.55,
O=C(CCc1nnc2ccc(NCc3ccccc3Cl)nn12)NCC1CCN(C2CCCC2)C1 (configuration not stated),9.38,
O=C(Nc1ccc(Oc2ccccc2)cc1)C1CCN(S(=O)(=O)c2ccc(Cl)cc2)CC1,-17.6,
COc1cc(CNCc2cccs2)cc(Br)c1OC,-7.72,
O=C(CCc1cn(Cc2ccc(F)cc2)c2ccccc12)NC1CCCCC1,-10.8,
CCN(c1ccccc1)S(=O)(=O)c1cc2c(cc1C)n(C)c(=O)c(=O)n2C,11.4,
CCOc1ccccc1/C=N/NC(=O)CNC(=O)COc1ccccc1,17.2,
COc1ccc(/C(=N\O)c2nccc3cc(OC)c(OC)cc23)cc1OC,-17.8,
O=C(NCCCN1CCCC1=O)C(=O)NCC1OCCN1S(=O)(=O)c1ccc(Br)cc1 (configuration not stated),,18.4 µM (active)
COCCSc1nnc(NC(=O)c2cc(OC)c(OC)cc2[N+](=O)[O-])s1,-7.44,
O=C(CNC(=O)OCc1ccccc1)NC1CCCCNC1=O (configuration not stated),1.86,
Cc1ccc(COc2ccc(C(=O)NN)cc2)cc1,-28.6,
O=S(=O)(ON(c1ccccc1)S(=O)(=O)c1ccccc1)c1ccccc1,3.88,
O=C(O)CCCN1C(=O)C2C3c4ccccc4C(c4ccccc43)[C@@H]2C1=O (some centres not stated),36.8,
CC(=O)Nc1ccc(NC(=S)NC(=O)/C=C/c2ccccc2)cc1,21.7,
CCCN(CCC)CCNC(=O)Cn1cnc2sc(C)c(S(=O)(=O)N3CCC(C)CC3)c2c1=O,4.45,
O=S(=O)(Oc1ccccc1C(=S)N1CCOCC1)c1ccc(Cl)cc1,,16.4 µM (active)
CCOc1ccccc1C1CC(c2ccc(Cl)cc2)Nc2nc(N)nn21 (configuration not stated),,18.4 µM (active)
COc1cc(CNCCSc2nnnn2C)ccc1OCc1ccc(Cl)cc1Cl,,16.4 µM (active)
CCc1nnc(NC(=O)c2cc(S(=O)(=O)N3CCCCC3)ccc2C)s1,-3.57,
CCc1ccc(NS(=O)(=O)c2ccc3[nH]cc(C(=O)NCCc4cccc(C)c4)c(=O)c3c2)cc1,-27.2,
C/C(=N\NC(=O)COc1c(C)cccc1C)c1cccs1,-4.87,
COc1ccc(NC2CCCN(C(=O)c3ccccc3-c3ncc[nH]3)C2)cc1 (configuration not stated),-17,
COc1cccc(CC(=O)Nc2ccc(-c3csc(C)n3)cc2)c1,-20.8,
Oc1ccc(CNc2ccccc2O)cc1,,25.9 µM (active)
CCOc1ccccc1NC(=O)CCc1ccc(C)o1,17,
